An excerpt weighted towards active compounds, which were near 5.2% of everything screened.
Sfp PPTase inh: inhibitors of Bacillus subtilis Sfp phosphopantetheinyl transferase | Q9F4F7 | Biochemical Sfp PPTase activity, qHTS | Potency, µM, without a hit: largest response in the series, negative = inhibition, actives largely listed as inhibitors | hit rate 3.5% among 310,000 | AID 1490;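 further: the enzyme is Sfp with the accession as filed and its product quenches rhodamine fluorescence; 0% = enzyme reaction without inhibitor and -100% = no enzyme wells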
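Compounds were incubated with enzyme (final 15 nM) for 15 min at room temperature before substrate addition started the reaction. Fluorescence at 525 nm excitation, 598 nm emission was recorded immediately and after 30 minutes.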
rTrxR1 inhibitor: rat TrxR1 inhibition. O89049. recombinant rTrxR1, NADPH fluorescence consumption, selenite substrate. Potency, µM (highest dose often 114 µM), for the others: at the highest dose activity change, negative = inhibition, hits mostly inhibitors. hit rate 1% among 390,000. AID 588453; further: nearly all actives have a fitted effect of over 65% in size
Target sequence (O89049 whole entry, looked up): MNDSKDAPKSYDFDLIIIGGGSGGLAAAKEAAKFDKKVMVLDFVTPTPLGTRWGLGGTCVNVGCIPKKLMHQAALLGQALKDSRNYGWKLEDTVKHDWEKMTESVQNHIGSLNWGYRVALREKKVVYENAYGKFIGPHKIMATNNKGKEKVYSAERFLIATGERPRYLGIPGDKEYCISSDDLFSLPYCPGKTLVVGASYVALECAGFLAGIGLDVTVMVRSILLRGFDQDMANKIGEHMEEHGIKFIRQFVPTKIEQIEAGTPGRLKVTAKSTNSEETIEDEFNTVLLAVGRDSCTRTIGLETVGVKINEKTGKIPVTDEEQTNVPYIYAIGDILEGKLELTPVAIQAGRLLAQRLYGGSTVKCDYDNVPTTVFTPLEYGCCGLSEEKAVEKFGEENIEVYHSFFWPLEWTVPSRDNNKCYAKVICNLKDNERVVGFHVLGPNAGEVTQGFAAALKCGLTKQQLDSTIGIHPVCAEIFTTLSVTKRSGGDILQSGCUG
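Rat TrxR1 (90 nM in the dispensed reagent) was pre-reduced with 400 uM NADPH for 5 min at room temperature, then incubated with compound for 15 min. After 400 uM selenite was added, NADPH fluorescence (Ex 340/Em 450 nm) was followed for 8 min.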
VDR inh: blocks the human vitamin D receptor | VDR-SRC2-3 peptide fluorescence polarization, 2 h | Potency, µM, for the others: max response, negative = inhibition, most hits filed as inhibitors | hit rate 0.93% among 400,000 | AID 504847
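FP read-out; VDR + SRC2-3 coactivator peptide; 23 nl compound by pintool; 2 h RT incubation; reagents held at 4 deg C, protected from light.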
TrxR1 substrate: is turned over as a substrate by rat TrxR1; O89049; purified TrxR1 substrate turnover, NADPH consumption readout; Potency, µM (titrated, usually from 114 µM), inactives show at the top dose activity change, negative = substrate turnover; hit rate 0.01% among 390,000; AID 588456; further: nearly all actives have a fitted effect of over 50% in size
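Rat TrxR1, dispensed at 90 nM, was prereduced with 400 uM NADPH (final) for 5 min at ~22 deg C, then incubated with compound 15 min before 400 uM selenite. A first-read NADPH fluorescence drop versus no-compound background flagged substrates.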
mIDH1 inhibitor: human IDH1 R132H inhibition; Potency, µM (titrated, usually from 76.6 µM), without a hit: at the highest dose activity change, negative = inhibition, actives largely listed as inhibitors; O75874; hit rate 0.093% among 390,000; IDH1-R132H enzyme, NADPH consumption, diaphorase/resazurin fluorescence; further: nearly all actives have a fitted effect of over 65% in size
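IDH1-R132H (0.5 ug/mL) preincubated 30 min with compound, then NADPH (0.016 mM) and alpha-KG (2 mM) added; 80 min at RT, pH 7.5. Remaining NADPH coupled via diaphorase/resazurin to fluorescence (540/590 nm); concentration-response curves normalized to no-enzyme control.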
PLK1 PBD inh: inhibitors of human PLK1 polo-box domain binding. P53350. Plk1 PBD binding of FITC phosphopeptide, fluorescence polarization. Potency, µM, inactives show max response, negative = inhibition, usual class: inhibitors. hit rate 2.8% among 360,000. AID 720504; further: series mostly up to about 57 µM; nearly all actives have a fitted effect of over 65% in size
The depositor's hits bear a star; u = inconclusive; x = not tested or not shown; ! = repeats disagree; [ ] = remark or other dose. The call rests on the fitted dose curve; in most records, active means well fitted curve in the direction sought with a large enough effect; inconclusive means small, poorly fitted or top-dose-only effect, or another doubt; inactive means no such curve, though single readings can be large; an effect the other way counts as inactive or inconclusive. Unless noted, on the % scale 0 is the no-effect control and ±100 the full control effect; potency means the concentration at half of the fitted maximal effect.

SMILES	Sfp PPTase inh	rTrxR1 inhibitor	VDR inh	TrxR1 substrate	mIDH1 inhibitor	PLK1 PBD inh
Cc1cc(C)nc(SCNC(=O)c2ccc(F)cc2)n1	50.1µM*	u	-4.0%	-2.7%	-0.3%	-16.9%
Cc1nn(CC(=O)Nc2cccc(C(F)(F)F)c2)c(=O)c2cccn12	17.8%	2.0%	-29.9%	-4.1%	0.4%	26.7µM*
COc1cc(/C=C2\CCC(C3CCCC3)C2=O)cc(OC)c1OC (configuration not stated)	1.8%	3.8%	6.5%	3.9%	6.9%	0.0%
COc1ccc(CNc2ccnc(-c3ccc4c(c3)OCO4)n2)c(OC)c1	44.7µM*	x	-28.4%	x	x	x
CCC1=NN2C(=N)/C(=C\c3ccc(OCCOc4ccc(NC(C)=O)cc4)cc3)C(=O)N=C2S1	7.4%	8.8%	-5.3%	0.9%	2.4%	u
Cc1cccc(OCC(=O)Nc2ccc3c4c(cccc24)CC3)c1C	-7.9%	15.1%	-29.1%	1.4%	2.6%	26.7µM*
O=C(c1ccc2c(c1)OCO2)N1CCN(c2ccccn2)CC1	10.1%	-0.1%	u	-0.7%	-3.4%	21.2µM*
CCN(C[C@H]1N[C@@](CC)(C(=O)OC)[C@H]2C(=O)N(C)C(=O)[C@@H]12)S(=O)(=O)c1ccc(C(F)(F)F)cc1	x	7.5%	0.6%	-3.7%	-4.1%	-14.8%
CCN(CC)C(=O)c1csc(COCCO)n1	x	x	x	x	x	-7.8%
CC(C)(C)N(CC(=O)NC1CCCCC1)C(=O)CS(=O)CC(=O)Nc1ccc(F)cc1 (configuration not stated)	12.4%	10.9%[57.1 µM]	-3.7%	4.5%[57.1 µM]	-0.5%	-2.7%
N=C1C(c2ccccc2)=C(O)CN1CCCO	19.4%	6.0%	-7.0%	2.6%	5.2%	23.8µM*
N#CN=C1SCCS1	2.1%	10.4%[57.1 µM]	-29.5%	-4.0%[57.1 µM]	6.7%	3.36µM*
COc1cccc(CN2CC34CC(c5ccc(C(C)=O)cc5)C(CC3S2(=O)=O)O4)c1 (configuration not stated)	6.3%	6.9%	-23.2%	-5.0%	x	x
Cc1cc(C)cc(N2C(=O)CS(=O)(=O)C23C(=O)N(Cc2ccccc2)c2ccccc23)c1 (configuration not stated)	x	25.6%	-13.3%	-1.1%	-5.3%	x
C=CCNc1ncnc2c1cnn2-c1cccc(C)c1	14.3%	25.5%	-17.9%	14.3%	8.5%	-24.8%
Cc1ccc(F)c(Cn2cnc3c(cnn3C(C)(C)C)c2=O)c1Cl	x	29.8%	-2.3%	3.7%	x	x
O=C(NNC(=O)c1csc(-c2cccs2)n1)c1ccc(Cl)cc1	x	x	x	x	x	0.0%
NNC(=O)CSc1cccc2cccnc12	-2.0%	-11.5%	-9.7%	6.6%	2.1%	-4.9%
CC(=O)Nc1ccc2sn(-c3ccccc3)c(=O)c2c1	x	x	x	x	2.1%	3.36µM*
CCOC(=O)N1CCN(C(=O)CCCCn2c(=S)[nH]c3ccsc3c2=O)CC1	79.4µM*	-3.1%[57.1 µM]	21.6%	12.1%[57.1 µM]	15.5%	-6.1%
Cc1ccc(NC(=O)CNC(=O)c2ccco2)nc1	9.3%	23.9%	5.9%	2.1%	-7.8%	-4.0%
Cc1ccc(CCC(=O)Nc2ccc(CC(=O)O)cc2)o1	u	5.9%[57.1 µM]	79.4µM*	8.3%[57.1 µM]	5.4%	11.9µM*
Nc1nc2c([nH]c(=S)n2C2OC(CO)C(O)C2O)c(=O)[nH]1 (configuration not stated)	44.7µM*	x	u	x	x	x
CC(=O)Nc1ccc(S(=O)(=O)NC(CC(=O)N(C)Cc2ccccc2)C(C)C)cc1 (configuration not stated)	13.2%	-0.9%[57.1 µM]	-13.9%	-0.9%[57.1 µM]	-3.9%	3.36µM*
COc1ccc(Sc2ccc(/C=C3\C(=O)NN(c4ccccc4)C3=O)o2)cc1	-13.5%	-16.1%	u	5.8%	-20.8%	5.97µM*
SMILES	Sfp PPTase inh	rTrxR1 inhibitor	VDR inh	TrxR1 substrate	mIDH1 inhibitor	PLK1 PBD inh
O=c1[nH]c(=S)[nH]c2sccc12	22.4µM*	-18.7%[57.1 µM]	-24.5%	2.6%[57.1 µM]	-1.4%	15µM*
COc1cccc(C(=O)CN2CCN(S(=O)(=O)c3cccc([N+](=O)[O-])c3)CC2)c1	-29.9%	8.91µM*	-17.9%	-0.7%	-0.1%	-6.7%
Oc1ccccc1C1C=C(c2ccc3c(c2)OCO3)NC(c2cccc(Br)c2)N1 (configuration not stated)	x	-4.5%	u	0.1%	x	x
O=C(NCc1ccco1)C1CC(c2ccccc2O)=NO1 (configuration not stated)	-26.0%	5.9%[57.1 µM]	4.9%	4.1%[57.1 µM]	2.0%	-19.9%
O=C(C=C1SCCS1)/C=C/c1ccco1	44.7µM*	39.8µM*	-15.5%	-8.7%	11.2%	u
CCCC[C@H](NC(=O)[C@@H]1CCCN1C(=O)[C@H]1CCCN1C(=O)[C@H](Cc1ccccc1)NC(=O)[C@@H](Cc1c[nH]c2ccccc12)NC(=O)[C@H](C)NC(=O)[C@H](CCCN=C(N)N)NC(=O)OC(C)(C)C)C(N)=O	-27.7%	x	0.1%	x	x	x
C/C=C/c1ccc(OCC(O)CNCC(c2ccc(OC)cc2)N(C)C)c(OC)c1 (configuration not stated)	-24.2%	-2.3%	1.7%	1.5%	9.7%	2.3%
CSc1ccc(-c2ccco2)nn1	31.6µM*	-47.2%	-14.7%	-3.3%[57.1 µM]	-1.9%	-9.2%
Cc1cccc(N=C2NN=C(c3ccc4c(c3)OCCO4)CS2)c1	-25.4%	-0.3%	2.7%	-5.8%	-15.6%	-10.5%
CSc1nc(N(C)CCO)c2sc3nc(-c4ccco4)c4c(c3c2n1)CCC4	79.4µM*	7.08µM*	u	3.5%	-9.4%	23.8µM*
CCN1C(=O)CC(c2ccco2)Sc2ccccc21 (configuration not stated)	39.8µM*	-14.3%	7.3%	5.8%	5.5%	-12.8%
O=C(c1ccccc1)N1CCCC(C(=O)N2CCCCC2)C1 (configuration not stated)	11.6%	23.8%	2.8%	2.2%	-6.5%	-8.2%
Nc1ccc(N2CCCCC2)c(Cl)c1	16.8%	7.1%[57.1 µM]	2.7%	-0.7%[57.1 µM]	-12.3%	-15.2%
Cc1cc(C)c(-c2csc(-c3cc4ccccc4oc3=O)n2)cc1C	x	18.1%	-15.5%	13.2%	-16.3%	x
NC(=O)CC(O)c1cccc(Cl)c1 (configuration not stated)	3.3%	-4.4%	-10.3%	9.5%[57.1 µM]	2.6%	26.7µM*
O=S(=O)(O)c1cccc2c(N=Nc3ccc(O)c4ncccc34)cccc12	-7.1%	-13.9%	-12.0%	-10.0%	3.0%	21.2µM*
COC/C=C/C1=CC2=CC(=O)C(C)(OC(=O)c3cnc4ccccc4n3)C(=O)C2=CN1c1ccccc1 (configuration not stated)	14.5%	u	-29.0%	-7.3%	-2.7%[38.3 µM]	-8.9%
CCCCc1ccc(NC(=O)c2cc3c(=O)n4ccccc4nc3s2)cc1	x	34.2%	-11.7%	22.5%	x	x
COc1ccc(-n2c(=O)c(C)nc3cnc(Oc4ccccc4)nc32)cc1	11.6%	x	3.4%	x	x	x
